Measurements: ChEMBL document CHEMBL4888484, “Replenishing the malaria drug discovery pipeline: Screening and hit evaluation of the MMV Hit Generation Library 1 (HGL1) against asexual blood stage Plasmodium falciparum ,using a nano luciferase reporter read-out” (2022)
Hit rate of the full screen: of about 4,800 compounds, about 410 (8.5%) showed an effect of 50% or more. The entries come from a sample that favours strong results as a whole.

System: Plasmodium falciparum
Assay: Confirmatory screen in NF54 pLDH assay, in single point, at 2uM, 72h
Format: functional, Erythrocyte
Conditions: timepoint 72 hour

| Structure (SMILES) | % Inhibition [%] |
| --- | --- |
| Clc1cc(CNCCc2ccccc2)ccc1OCc1ccccc1 | 3 |
| COc1nc(-c2cccc(C(=O)NCC3CCOCC3)c2)ncc1F | 80 |
| O=C(Cc1c[nH]c2ccccc12)N1CCc2ccccc2C1 | -17 |
| O=C(NC1CCCCC1)c1nn(-c2ccccc2)c(=O)c2ccccc12 | -12 |
| Cc1cc(NS(=O)(=O)c2cccs2)n(-c2ccncc2)n1 | 9 |
| CCOc1cccc2c1OC1(C)C(C(=O)Nc3ccc(C)cc3C)C2NC(=O)N1c1ccccc1 (stereo not drawn) | -7 |
| CCn1nc(C)c(CN(C)S(=O)(=O)c2ccc(N3CCCC3=O)cc2)c1C | -1 |
| Cc1cc(NC(=O)[C@H](C)OC(=O)c2ccc3c(c2)OCC(=O)N3)on1 | -19 |
| Cc1cc(=O)[nH]c(-n2nc(C3CC3)cc2NC(=O)c2ccc(C(C)(C)C)cc2)n1 | 52 |
| CCCn1nnc(N(C(=O)c2cc(Br)cc(C)c2OC)C(=O)c2cc(Br)cc(C)c2OC)n1 | 0 |
| CC(C)(C)OC(=O)CN(c1cc(F)cc(F)c1)S(=O)(=O)c1ccc2nncn2c1 | -2 |
| Cc1cccc(-c2nc(C[N+]3(Cc4nc(-c5cccc(C)c5)oc4C)CCCC3)c(C)o2)c1 | 55 |
| CCOC(=O)c1ncn(C2CCCCC2)c1N | 10 |
| Cc1cc(F)ccc1-n1ccc(C(=O)N(C[C@H]2CCOC2)C2CC2)n1 | -12 |
| CCN1CCN(C2CCN(c3ncc(F)c(OC)n3)CC2)CC1 | 50 |
| O=C(CN1CCC[C@H]1C1CCCC1)NCC1CCCCC1 | 61 |
| Brc1cncnc1N1CCC[C@H](c2nnn[nH]2)C1 | -7 |

| Structure (SMILES) | % Inhibition [%] |
| --- | --- |
| CC(NS(C)(=O)=O)C(=O)N1CCC(F)(c2cc(F)cc(F)c2)C1 (stereo not drawn) | 12 |
| Cc1ccc([C@@H]2C=C(C(=O)O)Nc3c(C(N)=O)nnn32)cc1 | -12 |
| Cc1ccn2c(CN3CCN([C@H]4CCN(Cc5ccccc5)C4)CC3)c(C)nc2c1 | 9 |
| c1cc(CN2CCN(C3CCCCCC3)CC2)ccn1 | -17 |
| Cc1cc(=O)[nH]c(N2CCCCCC2)n1 | 8 |
| O=C(O)C[C@H](NC(=O)c1cscn1)c1ccc(Cl)s1 | -23 |
| COCc1cc(F)ccc1NC(=O)NC1CCN(c2cc(C)nc(C)n2)CC1 | 5 |
| Cc1ccc(NC(=O)CC(=O)O)c(C)c1 | -5 |
| COc1cccc(CNCCCN2CCOCC2)c1OCc1ccc(F)cc1Cl | 1 |
| O=C(NCCCN1CCOCC1)C1C2CCCC21 (stereo not drawn) | 8 |
| O=C(NC1CCCC1)c1cnn2c3c(cnc12)CCCCCC3 | 11 |
| CCOc1c(CNCCN(C)C)cc(Br)cc1OC | 3 |
| O=C1NS(=O)(=O)c2cc(N3CCN(Cc4ccccc4)CC3)ccc21 | 8 |
| O=C(CNC(=O)COc1ccccc1)NCC1(O)CCCCCC1 | 6 |
| CS(=O)(=O)CC1(CC(=O)N[C@H](c2ccccc2)C2CCC2)CC1 | 11 |
| CCCCN(CC)c1ncc(C(=O)Nc2ccc(OCC)cc2)c(N)n1 | 15 |
